# According to PubChem BioAssay (EPA / NIEHS):
# Activity calls are given as the source filed them. How the source made its calls: active means hit-call score of the fitted dose curve at least 0.9, where 1 is the maximum; inactive means score below 0.9.
# Experiment: APR_HepG2_CellLoss_1hr: Apredica 1-hour HepG2 Assay for Cell Loss (AID 2282668);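 further: curves fitted both ways against DMSO so gain or loss of cells counts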
# Details: high-content imaging
# Outline: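 Cell number comes from high-content imaging of Hoechst-labelled nuclei in fixed HepG2 cells. Cells were exposed for 1 h to ten concentrations from 0.39 to 200 uM in 0.5% DMSO. Gain or loss was fitted against DMSO controls.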
Compound,outcome,AC50
O=S(=O)(O)C(F)(F)C(F)(F)C(F)(F)C(F)(F)C(F)(F)C(F)(F)C(F)(F)C(F)(F)F,inactive,–
CC(C)(C)C(O)/C(=C\c1ccc(Cl)cc1Cl)n1cncn1 (centres undefined),inactive,–
Cc1cc(C)nc(NC(=O)NS(=O)(=O)c2ccccc2C(=O)OC2COC2)n1,inactive,–
CN1CSC(=S)N(C)C1,inactive,–
CC(C)N(C(=O)COc1nnc(C(F)(F)F)s1)c1ccc(F)cc1,inactive,–
[2H]C1([2H])[n+]2ccccc2-c2cccc[n+]2C1([2H])[2H],inactive,–
Oc1ccc(Cl)cc1Cc1ccccc1,–,118 µM (active)
N#Cc1c(Cl)c(Cl)c(Cl)c(C#N)c1Cl,–,15.8 µM (active)
CNC(=O)Oc1cccc(N=CN(C)C)c1,inactive,–
O=C(O)C(F)(F)C(F)(F)C(F)(F)C(F)(F)C(F)(F)C(F)(F)C(F)(F)F,inactive,–
CCOc1nc(NC)nc(NC(=O)NS(=O)(=O)c2ccccc2C(=O)OC)n1,inactive,–
O=S1OCC2C(CO1)C1(Cl)C(Cl)=C(Cl)C2(Cl)C1(Cl)Cl (centres undefined),inactive,–
CCC(C)(C)C(=O)OC1=C(c2ccc(Cl)cc2Cl)C(=O)OC12CCCCC2,inactive,–
CCS(=O)(=O)c1cccnc1S(=O)(=O)NC(=O)Nc1nc(OC)cc(OC)n1,inactive,–
COP(=S)(OC)Oc1ccc([N+](=O)[O-])cc1,inactive,–
O=C1c2ccccc2C(=O)N1SC(Cl)(Cl)Cl,inactive,–
CCc1ccc(C(=O)NN(C(=O)c2cc(C)cc(C)c2)C(C)(C)C)cc1,inactive,–
CNC(=O)Oc1ccccc1OC(C)C,inactive,–
COP(=S)(OC)Oc1ccc(SC)c(C)c1,inactive,–
CC(C)(C)C(O)C(Oc1ccc(Cl)cc1)n1cncn1 (centres undefined),inactive,–
C[C@H]1[C@H](c2ccc(Cl)cc2)SC(=O)N1C(=O)NC1CCCCC1,inactive,–
CC[C@H](C)[C@H]1O[C@]2(C=C[C@@H]1C)C[C@@H]1C[C@@H](C/C=C(\C)[C@@H](O[C@H]3C[C@H](OC)[C@@H](O[C@H]4C[C@H](OC)[C@@H](O)[C@H](C)O4)[C@H](C)O3)[C@@H](C)/C=C/C=C3\CO[C@@H]4[C@H](O)C(C)=C[C@@H](C(=O)O1)[C@]34O)O2 (tested in a mixture with another compound),inactive,–
COC(=O)c1ccccc1S(=O)(=O)NC(=O)Nc1nc(C)nc(OC)n1,inactive,–
CCC(C)(NC(=O)c1cc(Cl)c(C)c(Cl)c1)C(=O)CCl (centres undefined),inactive,–
ClC1C(Cl)C(Cl)C(Cl)C(Cl)C1Cl (centres undefined),inactive,–
CC1(c2ccc(Oc3ccccc3)cc2)OC(=O)N(Nc2ccccc2)C1=O (centres undefined),inactive,–
O=C(O)CCCOc1ccc(Cl)cc1Cl,inactive,–

# Experiment: APR_HepG2_MicrotubuleCSK_1hr: Apredica 1-hour HepG2 Assay for Microtubule CSK Stabilty (AID 2282669)
# Details: HepG2 microtubule cytoskeleton imaging, actives raise or lower the signal
# Outline: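 Alpha-tubulin immunofluorescence, imaged by automated high-content microscopy with Hoechst nuclear segmentation, measured cytoskeletal change after 1 h dosing of HepG2 at 0.39–200 uM in 0.5% DMSO. Activity fitted in both directions relative to DMSO.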
row,Compound,outcome
1,O=S(=O)(O)C(F)(F)C(F)(F)C(F)(F)C(F)(F)C(F)(F)C(F)(F)C(F)(F)C(F)(F)F,inactive
2,CC(C)(C)C(O)/C(=C\c1ccc(Cl)cc1Cl)n1cncn1 (centres undefined),inactive
3,Cc1cc(C)nc(NC(=O)NS(=O)(=O)c2ccccc2C(=O)OC2COC2)n1,inactive
4,CN1CSC(=S)N(C)C1,inactive
5,CC(C)N(C(=O)COc1nnc(C(F)(F)F)s1)c1ccc(F)cc1,inactive
6,[2H]C1([2H])[n+]2ccccc2-c2cccc[n+]2C1([2H])[2H],inactive
7,Oc1ccc(Cl)cc1Cc1ccccc1,inactive
8,N#Cc1c(Cl)c(Cl)c(Cl)c(C#N)c1Cl,inactive
9,CNC(=O)Oc1cccc(N=CN(C)C)c1,inactive
10,O=C(O)C(F)(F)C(F)(F)C(F)(F)C(F)(F)C(F)(F)C(F)(F)C(F)(F)F,inactive
11,CCOc1nc(NC)nc(NC(=O)NS(=O)(=O)c2ccccc2C(=O)OC)n1,inactive
12,O=S1OCC2C(CO1)C1(Cl)C(Cl)=C(Cl)C2(Cl)C1(Cl)Cl (centres undefined),inactive
13,CCC(C)(C)C(=O)OC1=C(c2ccc(Cl)cc2Cl)C(=O)OC12CCCCC2,inactive
14,CCS(=O)(=O)c1cccnc1S(=O)(=O)NC(=O)Nc1nc(OC)cc(OC)n1,inactive
15,COP(=S)(OC)Oc1ccc([N+](=O)[O-])cc1,inactive
16,O=C1c2ccccc2C(=O)N1SC(Cl)(Cl)Cl,inactive
17,CCc1ccc(C(=O)NN(C(=O)c2cc(C)cc(C)c2)C(C)(C)C)cc1,inactive
18,CNC(=O)Oc1ccccc1OC(C)C,inactive
19,COP(=S)(OC)Oc1ccc(SC)c(C)c1,inactive
20,CC(C)(C)C(O)C(Oc1ccc(Cl)cc1)n1cncn1 (centres undefined),inactive
21,C[C@H]1[C@H](c2ccc(Cl)cc2)SC(=O)N1C(=O)NC1CCCCC1,inactive
22,CC[C@H](C)[C@H]1O[C@]2(C=C[C@@H]1C)C[C@@H]1C[C@@H](C/C=C(\C)[C@@H](O[C@H]3C[C@H](OC)[C@@H](O[C@H]4C[C@H](OC)[C@@H](O)[C@H](C)O4)[C@H](C)O3)[C@@H](C)/C=C/C=C3\CO[C@@H]4[C@H](O)C(C)=C[C@@H](C(=O)O1)[C@]34O)O2 (tested in a mixture with another compound),inactive
23,COC(=O)c1ccccc1S(=O)(=O)NC(=O)Nc1nc(C)nc(OC)n1,inactive
24,CCC(C)(NC(=O)c1cc(Cl)c(C)c(Cl)c1)C(=O)CCl (centres undefined),inactive
25,ClC1C(Cl)C(Cl)C(Cl)C(Cl)C1Cl (centres undefined),inactive
26,CC1(c2ccc(Oc3ccccc3)cc2)OC(=O)N(Nc2ccccc2)C1=O (centres undefined),inactive
27,O=C(O)CCCOc1ccc(Cl)cc1Cl,inactive
